For the assay, the system named is Drosophila S2 cl14 SmoIP sensor cells. Briefly: normalized SmoIP GFP fluorescence (untreated unstimulated = 0%, untreated Hh-stimulated = 100%); higher = more Smo activation sensor fluorescence. The conditions noted are these: compound concentration: 2 uM, 24 h.
The mark [1] stands for this setting: stimulation: Hh conditioned medium (+Hh).
Where [2] appears, read: stimulation: mock conditioned medium (-Hh).
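Further: flow cytometry read-out as median GFP intensity of gated cells, compounds added 30 min before Hh-conditioned or mock medium, mock-treated cells serving as unstimulated baseline.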

Turning to `Nc1nc(N)nc(-c2cc(Cl)ccc2Cl)n1` [Irsogladine-maleate], the “normalized SmoIP GFP fluorescence” value is, setting by setting: under setting [1], 140%; under setting [2], -3.9%.
As to `CC(C)[C@H](C(=O)Nc1ccc(C(=O)NO)cc1)c1ccccc1`, the “normalized SmoIP GFP fluorescence” value is, setting by setting: under setting [1], 299%; under setting [2], 60.6%.
As to `COCC[n+]1c2c(n(Cc3cnccn3)c1C)C(=O)c1ccccc1C2=O`, the “normalized SmoIP GFP fluorescence” value reads like this: under setting [1], 101%; under setting [2], -12.7%.
Turning to `COc1ccc(-c2ccc3ncc4c(c3c2)n(-c2ccc(N3CCNCC3)c(C(F)(F)F)c2)c(=O)n4C)cn1`, the “normalized SmoIP GFP fluorescence” value is 66.3% under setting [1] and -7.6% under setting [2].
For the molecule `CN1CCc2c(c3ccccc3n2Cc2ccc(C(=O)NO)cc2)C1` [tubastatin-a], the “normalized SmoIP GFP fluorescence” value is, setting by setting: under setting [1], 108%; under setting [2], -3.05%.
Consider `OCc1ccc(-c2ccc(-c3ccc(CO)s3)o2)s1`, for which the “normalized SmoIP GFP fluorescence” value runs as follows: under setting [1], 111%; under setting [2], -2.08%.
As to `O=C(O)c1cccc(-c2noc(-c3ccccc3F)n2)c1`, the “normalized SmoIP GFP fluorescence” value reads like this: under setting [1], 116%; under setting [2], -0.662%.
`Cn1cc(-c2ccc3c(c2)CCN3C(=O)Cc2cccc(C(F)(F)F)c2)c2c(N)ncnc21`: the “normalized SmoIP GFP fluorescence” value under setting [1] is 131% and the “normalized SmoIP GFP fluorescence” value under setting [2] came out at 39.3%.
For `CCC(=O)N1CCN(c2ccc(-n3c(=O)ccc4cnc5ccc(-c6cnc7ccccc7c6)cc5c43)cc2C(F)(F)F)CC1` [torin-1] the same measures were 46.9% and -12.5%.
As for `C=CC(=O)Nc1cccc(Nc2nc(Nc3ccc(N4CCN(C(C)=O)CC4)cc3OC)ncc2C(F)(F)F)c1`, the “normalized SmoIP GFP fluorescence” value by setting is: under setting [1], 61.9%; under setting [2], 44%.
Turning to `Cn1c(N2CCCCS2(=O)=O)nc(C(=O)NCc2ccc(F)cc2)c(O)c1=O`, the “normalized SmoIP GFP fluorescence” value reads like this: under setting [1], 99.7%; under setting [2], -2.42%.
Consider `O=C(/C=C/c1cccc(S(=O)(=O)Nc2ccccc2)c1)NO` [Belinostat], for which the “normalized SmoIP GFP fluorescence” value was determined as 189% under setting [1] and 54.6% under setting [2].
On to `CN1CCN(c2cccc(Nc3nc4c(-c5ccc(S(C)(=O)=O)cc5)cccn4n3)c2)CC1`, for which the “normalized SmoIP GFP fluorescence” value is, setting by setting: under setting [1], 92.1%; under setting [2], -3.39%.
